Screening results deposited in PubChem BioAssay by several laboratories.
An excerpt weighted towards active compounds, which were near 3% of everything screened.
DAGLB inhibitor – diacylglycerol lipase beta (human) inhibition. Q8NCG7. HEK293T DAGLB membrane lysate, EnzChek fluorogenic substrate. inhibition, % at 5.17 µM. 340,000 compounds, 0.059% hits. AID 504411; in the data active = inhibition above about 34%;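 note: 0% = enzyme with vehicle and 100% = wells lacking enzyme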
Target sequence (Q8NCG7 whole entry, looked up): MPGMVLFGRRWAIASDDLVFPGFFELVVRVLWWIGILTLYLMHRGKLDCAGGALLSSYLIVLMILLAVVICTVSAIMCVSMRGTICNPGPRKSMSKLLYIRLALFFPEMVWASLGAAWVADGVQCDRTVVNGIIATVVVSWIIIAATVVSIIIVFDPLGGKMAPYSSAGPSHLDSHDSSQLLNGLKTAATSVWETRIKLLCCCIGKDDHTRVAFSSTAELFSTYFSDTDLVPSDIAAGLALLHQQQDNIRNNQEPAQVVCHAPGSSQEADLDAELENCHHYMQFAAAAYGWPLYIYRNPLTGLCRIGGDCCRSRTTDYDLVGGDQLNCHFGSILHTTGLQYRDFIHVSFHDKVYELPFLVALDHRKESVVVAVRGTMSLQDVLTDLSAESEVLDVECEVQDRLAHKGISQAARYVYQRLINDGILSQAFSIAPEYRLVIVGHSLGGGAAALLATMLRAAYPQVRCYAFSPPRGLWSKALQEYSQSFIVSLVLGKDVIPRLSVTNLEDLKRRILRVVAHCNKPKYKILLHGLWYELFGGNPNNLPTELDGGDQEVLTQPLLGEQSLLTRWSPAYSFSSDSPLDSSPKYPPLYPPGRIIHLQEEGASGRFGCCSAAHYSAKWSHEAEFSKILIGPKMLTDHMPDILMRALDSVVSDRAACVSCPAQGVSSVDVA
PAFAH1B3 inh – inhibitors of human PAFAH1B3 | recombinant PAFAH1B3, FP-rhodamine probe, fluorescence polarization | Q15102 | 340,000 compounds, 0.28% hits | inhibition, % at 3.39 µM;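 active = inhibition above the screen-wide average of all tested compounds plus 3 SD, cut at about 25% in these data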;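 note: 0% = enzyme with DMSO only and 100% = wells lacking PAFAH1B3 protein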
pPAFAH FP inh – pPAFAH (human) enzyme inhibition; Q13093; recombinant pPAFAH, FP-rhodamine probe fluorescence polarization; inhibition, % at 3.39 µM; 330,000 compounds, 1.5% hits;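 active = inhibition above the mean inhibition across the screen plus 3 SD, cut at about 25% in these data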;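 note: inhibitors block binding of the rhodamine activity-based probe so polarization drops; 0% = enzyme with DMSO and 100% = wells lacking pPAFAH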
PAFAH2 FP inh – inhibitors of human PAFAH2. inhibition, % at 3.39 µM. 340,000 compounds, 0.99% hits. recombinant PAFAH2, FP-rhodamine activity probe, fluorescence polarization. AID 492956. Q99487;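 active = inhibition above the mean over all tested compounds plus 3 SD, cut at about 30% in these data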;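 note: inhibitors block probe labeling of enzyme so polarization drops; 0% = enzyme with DMSO and 100% = wells lacking PAFAH2 protein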
PAFAH1B2 inh – PAFAH1B2 (human) inhibition; recombinant PAFAH1B2, FP-rhodamine activity probe, fluorescence polarization; 340,000 compounds, 1.2% hits; inhibition, % at 3.39 µM;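 active = inhibition above the mean of all tested compounds plus 3 SD, cut at about 24% in these data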;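 note: 0% = enzyme with DMSO and 100% = wells lacking PAFAH1B2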
ATG4B inhibitor – ATG4B (human) cysteine protease inhibition; Q9Y4P1; ATG4B cleavage of LC3-PLA2, NBD-HPC fluorescence, 1 h; inhibition, % at 8.33 µM; 340,000 compounds, 0.51% hits; AID 504462; in the data active = inhibition above about 40%
ATG4B confirm – confirmation of human ATG4B inhibitors; 320 compounds, 92% hits; AID 504757; shares compounds with ATG4B inhibitor; inhibition, % at 8.33 µM; ATG4B protease fluorescent substrate cleavage assay; in the data active = inhibition above about 39%
PLA2 counter – inhibits human PLA2, flagging false ATG4B inhibitors; AID 588402; 1,600 compounds, 66% hits; inhibition, % at 8.33 µM; shares compounds with ATG4B inhibitor; purified PLA2, NBD-C6-HPC fluorescence, 45 min; in the data active = inhibition above about 50%
The depositor's hits bear a star; / = no result given.

SMILES	DAGLB inhibitor	PAFAH1B3 inh	pPAFAH FP inh	PAFAH2 FP inh	PAFAH1B2 inh	ATG4B inhibitor	PLA2 counter	others
Cc1ccccc1S(=O)(=O)N1[C@@H](c2ccc(Br)cc2)C(C(=O)O)=CC[C@H]1c1ccc(Cl)cc1	1	-5	7	5	84*	43*	47	ATG4B confirm=46*
Cc1ccc(-n2c(SCC(=O)NNC(=S)Nc3ccccc3)nc3ccccc3c2=O)cc1	4	10	2	11	10	78*	82*
N#Cc1c(N2CCCC2)nc(N)c2c(N)nc(N3CCCC3)cc12	-17	63*	16	59*	41*	74*	40	ATG4B confirm=26
COc1ccc(N(C(=O)C(C)C)S(=O)(=O)c2cccs2)cc1	-4	2	2	-1	1	-3	/
COC(=O)[C@H](Cc1c[nH]c2ccccc12)NC(=O)NCc1ccccc1	-4	2	1	-5	0	7	/
Cc1cccc(N2C(=O)CN(Cc3cccs3)C2=S)c1	-4	0	2	2	-1	52*	74*
CCc1nn(CC(=O)Nc2ccc(Br)c(C)c2)c(=N)s1	-2	3	4	-3	3	-8	/
CCn1c(N2CCN(S(=O)(=O)c3ccc(Cl)cc3)CC2)nc2ccccc21	-3	-4	11	-3	13	60*	67*
CCOc1ccc(S(=O)(=O)Nc2ccc(C(=O)N3CC(C)OC(C)C3)cc2)cc1 (stereo not drawn)	1	-8	5	9	2	-13	/
COc1ccc(NC(=O)CNCCC2=CCCCC2)cc1	-1	5	0	3	-1	1	/
Cc1nn2c(COc3ccc(NC(=O)c4ccccc4Cl)cc3)nnc2c2ccccc12	2	3	6	12	3	43*	39
CCN(CC(=O)NCc1cccs1)C(=O)c1cccc(S(=O)(=O)Nc2ccc(F)cc2)c1	-1	4	/	-3	-1	-2	/
CC(=O)Nc1ccc(C(=O)NNC(=O)Cc2ccccc2)cc1	0	4	-2	5	-1	-9	/
CC(=O)Nc1ccc(S(=O)(=O)O)c(OC(C)=O)c1	-2	2	/	2	4	-4	/
O=c1c2ccccc2nc(/C=C/c2c[nH]c3ccccc23)n1-c1ccc([N+](=O)[O-])cc1	-1	3	6	-12	-6	57*	26
C=CCN1C(=O)C(Cc2ccccc2Cl)SC1=Nc1ccc(C(=O)O)cc1 (stereo not drawn)	2	3	4	-4	9	55*	59*
Cc1sc2nc(C(C)C)nc(SCC(=O)N3c4ccccc4CC3C)c2c1C (stereo not drawn)	-13	0	-1	-1	-1	75*	77*
CC(C)NC(=O)NC(=O)CSc1nnc(COc2ccccc2F)n1C(C)C1CC2CCC1C2 (stereo not drawn)	2	2	18	-7	2	42*	44
CCc1ccccc1NC(=S)NC1CC2CCCC(C1)N2Cc1cccs1 (stereo not drawn)	4	-2	3	10	0	48*	48
O=C(NCCSCc1ccco1)Nc1cc(Cl)cc(Cl)c1	-14	-1	-3	-9	-3	46*	62*
CC(=O)N(C(C)=O)N1C(=O)/C(=C/c2ccc(Cl)cc2)SC1=S	5	0	7	5	14	68*	57*
Cc1c(CCC(=O)O)c(=O)oc2cc3occ(C(C)(C)C)c3cc12	1	-1	3	-3	0	44*	61*
S=c1[nH]nc(CSCc2ccccc2Cl)n1C1CCCCC1	-5	10	/	5	7	55*	63*
Cc1cc(Br)ccc1OCC(=O)NNC(=O)Cc1ccccc1	1	-4	2	14	1	4	/
CCc1ccc(/C=N/NC(=O)c2nnn(-c3nonc3N)c2C(C)C)cc1	-4	-5	-7	-4	5	-3	/
SMILES	DAGLB inhibitor	PAFAH1B3 inh	pPAFAH FP inh	PAFAH2 FP inh	PAFAH1B2 inh	ATG4B inhibitor	PLA2 counter	others
O=C(CCCn1c(SCC(=O)NC2CCCCC2)nc2ccccc2c1=O)NCC1CCCO1 (stereo not drawn)	4	11	5	-11	3	1	/
Cc1c(CCC(=O)O)c(=O)oc2cc3occ(-c4ccc(F)cc4)c3cc12	-5	12	11	1	6	-1	/
Cc1ccccc1-c1nc(CN2CCC(C(=O)NC3CC3)CC2)c(C)o1	1	-2	8	-3	0	5	/
O=C(O)c1ccc(N2CCCCS2(=O)=O)cc1	0	4	-4	8	4	4	/
Cc1ccc(-n2c(SCc3ccc([N+](=O)[O-])cc3)nc3ccccc3c2=O)cc1	-2	0	10	3	2	41*	20
CC(=O)c1ccc(N(C(=O)Cn2nnc3ccccc32)C(C(=O)NCc2ccccc2)c2ccccn2)cc1 (stereo not drawn)	3	4	0	-2	7	-1	/
CCOc1ccc2c(c1)C(c1ccccc1)=NNC(c1ccccc1)=N2	-5	4	-2	-4	1	75*	72*
Cc1nc(SC(C(N)=O)c2ccccc2)c(C#N)c(C)c1C (stereo not drawn)	/	/	3	/	/	25	/
Cc1ccc(S(=O)(=O)N2CCN(C(=O)CCC(=O)NCc3cccc(C(F)(F)F)c3)CC2)cc1	0	0	8	4	6	71*	78*
O=C(CCN1C(=O)/C(=C\c2ccccc2F)SC1=S)Nc1ccc(C(=O)O)c(O)c1	11	5	20	11	6	/	/
CC1CCC2(CC1)NC(=O)N(CC(=O)N1c3ccccc3CC1C)C2=O (stereo not drawn)	1	1	4	-3	10	-14	/
COCCCNC(=O)C[C@H]1C[C@H](C(=O)N(C(C)C)C(C)C)[C@@]2(C)c3[nH]c4cc(CCC(=O)N(C)C)ccc4c3CCN2C1=O	-2	4	-2	-5	2	3	/
CC(CNC(=S)Nc1cc(F)cc(F)c1)CSc1ccc(Cl)cc1 (stereo not drawn)	-6	-3	1	-10	2	46*	69*
COc1cc(/C=N/NC(=O)C(=O)NCc2ccco2)cc(Br)c1O	4	4	6	1	0	-1	/
CN(C)c1cccc(C(=O)n2cc(C(=O)c3cc(F)ccc3O)cn2)c1	2	6	6	0	3	51*	2	ATG4B confirm=50*
O=C(Nc1nc(-c2cccc([N+](=O)[O-])c2)cs1)c1cccc([N+](=O)[O-])c1C(=O)O	3	7	2	-2	5	79*	82*
Cc1cccc(Cc2cnc(NC(=O)c3ccc(C)o3)s2)c1	-2	3	-4	-9	9	47*	63*
Cc1ccc(C(=O)N/N=C(/CC(=O)c2cccs2)C(F)(F)F)cc1	15	9	1	5	4	41*	28
Cc1cccc(C(=O)Nc2sc(-c3ccccc3)cc2C(=O)O)c1	10	9	34*	23	33*	68*	75*
COCCNC(=O)c1ccc(N2CC3CC(C2)c2cccc(=O)n2C3)c(NC(=O)c2c(F)cccc2F)c1 (stereo not drawn)	1	7	4	0	1	-2	/
